This is a sample that favours compounds with a hit; in the whole collection about 3.1% have one here.
Tau fluor cs: counter-screen for tau fibril formation inhibitors. Potency, µM (titrated, usually from 57.7 µM), for the others: at the top dose activity change, negative = decrease. tau K18 P301L Alexa594 fluorescence, heparin fibrillization. hit rate 0.93% among 280,000; note: nearly all actives have a fitted effect of over 55% in size
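Human K18 P301L tau (15 uM unlabeled plus 0.24 uM Alexa 594-labeled, final) in 100 mM sodium acetate pH 7 was mixed with compound and 20 uM heparin and incubated 6 hr at 37 C.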
TexasRed fluor: alters Texas Red total fluorescence, flagging assay interference; TRb/SRC2 Texas Red total fluorescence interference; Potency, µM (highest dose often 106 µM), for inactives: top-dose fluorescence change, negative = quenching; hit rate 0.29% among 280,000; active = well fitted curve in either direction with a large enough effect; inconclusive = small, poorly fitted or top-dose-only effect
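Human TRb ligand-binding domain at 0.6 uM with 20 nM Texas Red SRC2 peptide in Tris buffer containing 1 uM T3 and 5% DMSO, incubated with compound 5 h at ambient temperature. Total fluorescence (555/632 nm) calculated as parallel + 2 × perpendicular.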
TRb SRC2 PPI: disrupts binding of human TR beta to SRC2. P10828. TRbeta-SRC2 peptide binding, fluorescence polarization; receptor liganded with 1 µM T3. Potency, µM (titrated, usually from 106 µM), for inactives: at the top dose activity change, negative = inhibition, usual class: inhibitors. hit rate 0.065% among 280,000;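 note: plate controls were bound peptide for no effect and peptide without receptor for full effect; nearly all actives have a fitted effect of over 50% in size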
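Fluorescence polarization of 20 nM Texas Red SRC2 peptide with 0.6 uM human TRb ligand-binding domain, in Tris buffer with 1uM T3 and 5% DMSO. Incubated 5 hr ambient; normalized to unbound and bound controls.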
Tau fibril ThT: blocks human tau fibril formation measured by thioflavin T; P10636; recombinant tau K18 P301L (four-repeat tau fragment), heparin-induced fibrillization, ThT fluorescence; Potency, µM (series often up to 57.4 µM), inactives show top-dose activity, negative = inhibition, usual class: inhibitors; hit rate 2.1% among 270,000; AID 1460; note: nearly all actives have a fitted effect of over 55% in size
Target sequence (P10636 561-689 P618L limits assumed): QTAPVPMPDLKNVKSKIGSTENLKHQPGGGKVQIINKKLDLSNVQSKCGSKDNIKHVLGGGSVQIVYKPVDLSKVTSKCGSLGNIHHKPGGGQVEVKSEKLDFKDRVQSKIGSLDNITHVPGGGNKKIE
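Recombinant human tau K18 fragment […] carrying P301L, 15 uM unlabeled plus 0.24 uM Alexa 594-labeled, was fibrillized with 20 uM heparin in 100 mM sodium acetate pH 7 for 6 hr at 37 C; 30 uM ThT fluorescence read after 1 hr.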
Tau FP inhib: inhibitors of human tau fibril formation | hit rate 0.39% among 280,000 | P10636 | Potency, µM (highest dose often 57.7 µM), for the others: at the highest dose activity, negative = inhibition, usual class: inhibitors | K18 P301L tau heparin fibrillization, Alexa594 FP, 6 h; note: nearly all actives have a fitted effect of over 55% in size
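Human tau K18 […] P301L fragment, 15 uM unlabeled plus 0.24 uM Alexa 594-labeled tau (final), with compound and 20 uM heparin in 100 mM sodium acetate pH 7; 6 hr at 37 C, then Alexa 594 FP read.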
RGS12 GoLoco inh: blocks human Gai1 binding to RGS12 GoLoco peptide, red readout | Gai1:RGS12 GoLoco peptide FP, rhodamine, 10 min | P63096 | Potency, µM (highest dose often 61.6 µM), for the others: at the highest dose activity, negative = inhibition, actives largely listed as inhibitors | hit rate 0.44% among 230,000 | AID 880; active = well fitted inhibition curve with a large enough effect, not every such curve was filed as active; inactive = no such curve, though single readings can be large or run the other way; note: nearly all actives have a fitted effect of over 30% in size
Target sequence (P63096 whole entry, looked up): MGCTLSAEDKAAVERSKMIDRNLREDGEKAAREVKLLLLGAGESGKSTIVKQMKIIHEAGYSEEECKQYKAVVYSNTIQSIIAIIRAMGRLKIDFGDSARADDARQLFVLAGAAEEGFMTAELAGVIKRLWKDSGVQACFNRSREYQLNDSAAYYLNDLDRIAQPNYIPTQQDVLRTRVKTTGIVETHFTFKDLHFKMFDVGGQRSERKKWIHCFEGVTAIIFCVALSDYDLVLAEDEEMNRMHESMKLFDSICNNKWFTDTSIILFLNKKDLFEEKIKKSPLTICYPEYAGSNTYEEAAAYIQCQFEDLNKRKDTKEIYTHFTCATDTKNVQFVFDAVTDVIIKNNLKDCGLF
* marks the source's active call; other numbers are inactive results; [ ] = remark or other dose. Unless noted, calls come from the whole dose curve; as a rule, active = well fitted curve in the direction sought with a large enough effect; inconclusive = small, poorly fitted or top-dose-only effect, or another doubt; inactive = no such curve, though single readings can be large; an effect the other way counts as inactive or inconclusive. Unless noted, % is set by controls: 0 for no effect and ±100 for the full control effect; potency is the fitted concentration of half-maximal effect.

Results for CCOC(=O)N1CCN(C(=O)CCNS(=O)(=O)c2cc(Br)cnc2N)CC1 ?
Tau fluor cs: -2%; TexasRed fluor: 2%; TRb SRC2 PPI: -5%; Tau fibril ThT: 1%; Tau FP inhib: 7%; RGS12 GoLoco inh: -11%

Results for CN1/C(=C\C(=O)Nc2ccc(Cl)cc2)C(C)(C)c2ccccc21 ?
Tau fluor cs: 13µM*[quencher]; TexasRed fluor: 2%; TRb SRC2 PPI: -4%; Tau fibril ThT: inconclusive; Tau FP inhib: 10%; RGS12 GoLoco inh: 23%

What do the screens show for `Cc1cc(C)cc(NC(=O)C(=O)NCCc2c[nH]c3ccccc23)c1`?
Tau fluor cs: 16µM*[quencher]; TexasRed fluor: -2%; TRb SRC2 PPI: 2%; Tau fibril ThT: inconclusive; Tau FP inhib: -4%; RGS12 GoLoco inh: 5%

What do the screens show for `Oc1[nH]c2ccccc2c1N=Nc1nc(Nc2ccccc2)nc(N2CCOCC2)n1`?
Tau fluor cs: -32%; TexasRed fluor: -2%; TRb SRC2 PPI: -3%; Tau FP inhib: -21%; RGS12 GoLoco inh: 0%

What do the screens show for `Cc1ccc(NS(=O)(=O)c2ccc3[nH]c4c(c3c2)CCCCCC4)cc1C`?
Tau fluor cs: 13µM*[quencher]; TexasRed fluor: 0%; TRb SRC2 PPI: -2%; Tau fibril ThT: 1%; Tau FP inhib: -1%

How did COc1ccc(-c2cc(-c3ccccc3O)[nH]n2)cc1OC do in these assays?
Tau fluor cs: inconclusive; TexasRed fluor: -5%; TRb SRC2 PPI: 3%; Tau fibril ThT: inconclusive; Tau FP inhib: inconclusive; RGS12 GoLoco inh: 5%

What do the screens show for `CCCCC[C@H](O)/C=C/C1=C(CCCCCCC(=O)O)C(=O)CC1`?
Tau fluor cs: -2%; TexasRed fluor: 0%; TRb SRC2 PPI: -1%; Tau fibril ThT: -17%; Tau FP inhib: 5%; RGS12 GoLoco inh: 6%

What do the screens show for `CCn1c(=O)cc(SCC(=O)N2CCN(C3CCCCC3)CC2)c2ccccc21`?
Tau fluor cs: -4%; TexasRed fluor: -1%; TRb SRC2 PPI: -13%; Tau fibril ThT: -10%; Tau FP inhib: 6%; RGS12 GoLoco inh: 4%

What do the screens show for `CC1CCCCN1Cc1c(O)ccc2c(=O)c(-c3nc4ccccc4s3)c(N)oc12` (stereo not drawn)?
Tau fluor cs: inconclusive; TexasRed fluor: 0%; TRb SRC2 PPI: -1%; Tau fibril ThT: inconclusive; Tau FP inhib: 15%; RGS12 GoLoco inh: 18%

How did COc1ccc(NS(=O)(=O)c2ccc3[nH]c4c(c3c2)CCCC4)cc1OC do in these assays?
Tau fluor cs: 16µM*[quencher]; TexasRed fluor: 0%; TRb SRC2 PPI: -1%; Tau fibril ThT: inconclusive; Tau FP inhib: 7%

How did COc1ccc2c(c1)CCc1sc(NC(=O)c3ccc(Cl)cc3)nc1-2 do in these assays?
Tau fluor cs: 8.9µM*[quencher]; TexasRed fluor: -4%; TRb SRC2 PPI: 6%; Tau fibril ThT: 11µM*; Tau FP inhib: inconclusive

What do the screens show for `CN1/C(=C\C(=O)COC(=O)CNC(=O)c2ccc3ccccc3c2)C(C)(C)c2ccccc21`?
Tau fluor cs: -16%; TexasRed fluor: 5%; TRb SRC2 PPI: 5%; Tau fibril ThT: inconclusive; Tau FP inhib: 3%; RGS12 GoLoco inh: 88%

What do the screens show for `Oc1ccccc1/C=N/NC(=S)NC1CC2CC1C1C=CCC21` (stereo not drawn)?
Tau fluor cs: 13µM*[quencher]; TexasRed fluor: -6%; TRb SRC2 PPI: -5%; Tau fibril ThT: -11%; Tau FP inhib: -13%; RGS12 GoLoco inh: 9%

Results for O=C(/C=C/c1ccc2c(c1)OCCO2)c1ccccc1 ?
Tau fluor cs: -11%; TexasRed fluor: -5%; TRb SRC2 PPI: -2%; Tau fibril ThT: inconclusive; Tau FP inhib: inconclusive; RGS12 GoLoco inh: -2%

How did CCOc1ccc(CCNC(=O)c2cn(-c3cccc(OC)c3)c(=O)c3ccccc23)cc1 do in these assays?
Tau fluor cs: -8%; TexasRed fluor: 5%; TRb SRC2 PPI: 7%; Tau fibril ThT: -7%; Tau FP inhib: -2%

What do the screens show for `O=C(NC1CC2CCC(C1)N2C(=O)NCc1ccccc1)NC12CC3CC(CC(C3)C1)C2` (stereo not drawn)?
Tau fluor cs: -3%; TexasRed fluor: -2%; TRb SRC2 PPI: -1%; Tau fibril ThT: 3%; Tau FP inhib: -5%; RGS12 GoLoco inh: -1%

What do the screens show for `Cc1nc2c(-c3ccccc3)c(C)nn2c(C)c1CCC(=O)N1CCN(c2ccc(F)cc2)CC1`?
Tau fluor cs: -23%; TexasRed fluor: -3%; TRb SRC2 PPI: 1%; Tau fibril ThT: inconclusive; Tau FP inhib: -2%

What do the screens show for `CCN(CC)CCOC(=O)c1ccc(NC(=O)c2cn(-c3ccccc3)nc2-c2cccs2)cc1`?
Tau fluor cs: 8.9µM*[quencher]; TexasRed fluor: 0%; TRb SRC2 PPI: 2%; Tau fibril ThT: -2%; Tau FP inhib: 11µM*; RGS12 GoLoco inh: 11%

How did CC(=O)Nc1ccc(Nc2cc(C)nc3c(-c4ccccc4)c(C)nn23)cc1 do in these assays?
Tau fluor cs: 14µM*[quencher]; TexasRed fluor: 5%; TRb SRC2 PPI: 10%; Tau fibril ThT: inconclusive; Tau FP inhib: 4%; RGS12 GoLoco inh: 3%

Results for COc1cc(/C=C2\C(=O)NN(c3ccc(C)cc3)C2=O)cc([N+](=O)[O-])c1O ?
Tau fluor cs: inconclusive; TexasRed fluor: -7%; TRb SRC2 PPI: -1%; Tau fibril ThT: 13µM*; Tau FP inhib: -4%; RGS12 GoLoco inh: 15%

What do the screens show for `Cc1nc2c(C(=O)NCCc3ccc(Cl)cc3)c[nH]n2c(=O)c1Cc1ccc(Cl)cc1`?
Tau fluor cs: inconclusive; TexasRed fluor: 3%; TRb SRC2 PPI: -1%; Tau fibril ThT: 28µM*; Tau FP inhib: -12%

How did COC(=O)c1cccc(N2C(=O)C(Cl)=C(N3CCOCC3)C2=O)c1 do in these assays?
Tau fluor cs: inconclusive; TexasRed fluor: -10%; TRb SRC2 PPI: 1%; Tau fibril ThT: 14µM*; Tau FP inhib: 28µM*; RGS12 GoLoco inh: 3%

Results for Cc1ccccc1N1C(S)=C(C#N)C(=O)NC1c1ccco1 (stereo not drawn) ?
Tau fluor cs: -22%; TexasRed fluor: 2%; TRb SRC2 PPI: 3%; Tau fibril ThT: 25µM*; Tau FP inhib: inconclusive; RGS12 GoLoco inh: 36%

Screens as filed in PubChem.
